Data as given in PubChem BioAssay (Tox21).
Results filed as inconclusive are left out. The source made the active and inactive calls. Unless noted, calls follow the shape of the dose curve; as a rule, active = well fitted curve in the direction sought with a large enough effect in the repeat runs; inconclusive = weak or mixed curves; inactive = no such curve, though single readings can be large; an effect the other way counts as inactive or inconclusive.

What was measured:
[1] = target: Thyrotropin receptor (Homo sapiens) (UniProt P16473); assay: qHTS assay to identify small molecule antagonists of the thyroid stimulating hormone receptor (TSHR) signaling pathway (AID 1259385; calls by dose curve; also: nearly all actives have a fitted effect of over 20% in size)
Summary of the method: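 TSHR-HEK293 cells (800/well) plated 18 h, then compounds with Ro20-1724 and TSH at 1.5 ng/mL final, 30 min at room temperature. cAMP quantified by HTRF (cAMP-d2/anti-cAMP-cryptate, 1 h); 15 concentrations in triplicate.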

[2] = qHTS assay to identify small molecule agonists of the estrogen receptor alpha (ER-alpha) signaling pathway in the presence of an antagonist - cell viability counter screen (AID 1259386);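 also: cells exposed to compounds for 22 h at 37 °C before the viability read; nearly all actives have a fitted effect of over 30% in size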; also: potency is read from the fitted curve at half-maximal effect; as to activity change, negative = cytotoxicity: series mostly up to about 92 µM
Summary of the method: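 VM7Luc4E2, stripped-serum pre-culture 5 d; 24hr plating; +ICI-182,780 10.0nM final; cpds 15 conc, 22hr, 37C/5% CO2; CellTiter-Fluor added at 21hr, fluorescence 1hr later.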

[3] = target: Progesterone receptor (Homo sapiens) (UniProt P06401); assay: qHTS assay to identify small molecule agonists of the progesterone receptor (PR) signaling pathway (AID 1346784; calls by dose curve; also: nearly all actives have a fitted effect of over 30% in size)
Summary of the method: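 PR-UAS-bla HEK 293T cells carrying a UAS-driven beta-lactamase reporter were seeded in medium with 2% charcoal-stripped FBS, preincubated 6 hr at 37C, then exposed to compounds in DMSO for 16 hr; agonism was read by LiveBLAzer B/G FRET fluorescence.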

[4] = target: Progesterone receptor (Homo sapiens) (UniProt P06401); assay: qHTS assay to identify small molecule antagonists of the progesterone receptor (PR) signaling pathway (AID 1346795; active = well fitted inhibition curve with a large enough effect in the signal ratio in the repeat runs, not every such curve was filed as active; the % refers to the signal ratio; also: potency is read from the fitted curve at half-maximal effect)
Summary of the method: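 PR-UAS-bla HEK293T cells carrying a UAS-driven beta-lactamase reporter were plated in medium with 2% charcoal-stripped FBS and rested 6 hr at 37C. Compounds were added with 1 nM R5020 (final) for 16 hr, then FRET substrate loaded 2 hr at room temperature.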

[5] = qHTS assay to identify small molecule agonists of the progesterone receptor (PR) signaling pathway - cell viability counter screen (AID 1346799; calls by dose curve; also: nearly all actives have a fitted effect of over 45% in size; also: potency is read from the fitted curve at half-maximal effect)
Summary of the method: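 PR-UAS-bla HEK293T cells, 3,000 per well in medium with 2% charcoal-stripped FBS, were preincubated 6 hr at 37C, then exposed to compounds for 16 hr; viability was read as CellTiter-Glo luminescence after 30 min at room temperature.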

[6] = qHTS assay to identify small molecule antagonists of the TGF-beta/Smad signaling pathway - cell viability counter screen (AID 1346824); also: nearly all actives have a fitted effect of over 50% in size
Summary of the method: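 SBE-bla HEK 293T cells, incubated overnight, then compound plus 0.25 ng/mL TGF-beta1 (stock added) for 5 hr at 37 C. Viability was read in the same wells by CellTiter-Glo luminescence after 30 min at room temperature.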

[7] = qHTS assay to identify small molecule agonists of the TGF-beta/Smad signaling pathway - cell viability counter screen (AID 1346829); also: nearly all actives have a fitted effect of over 45% in size; also: potency is read from the fitted curve at half-maximal effect; as to activity change, negative = cytotoxicity: top concentration of the series differs between compounds
Summary of the method: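 Cytotoxicity counter screen: CellTiter-Glo luminescence (30 min, room temperature) measured in the SBE-bla HEK 293T reporter wells after 5 hr compound treatment at 37 C and the 2 hr substrate step.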

[8] = qHTS assay to identify small molecule agonists of the TGF-beta/Smad signaling pathway (AID 1346859; active = well fitted activation curve with a large enough effect in the signal ratio in the repeat runs, not every such curve was filed as active; the % refers to the signal ratio; also: series mostly up to about 77 µM)
Summary of the method: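 HEK 293T cells stably carrying a beta-lactamase reporter driven by the Smad binding element were seeded overnight, exposed to DMSO-dissolved compounds for 5 hr at 37 C, 5% CO2, then loaded with FRET substrate for 2 hr at room temperature.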

[9] = target: Thyrotropin-releasing hormone receptor (Homo sapiens) (UniProt P34981); assay: qHTS assay to identify small molecule antagonists of the thyrotropin-releasing hormone receptor (TRHR) signaling pathway (AID 1346877; active = well fitted inhibition curve with a large enough effect in the repeat runs, not every such curve was filed as active; also: series mostly up to about 51 µM)
Summary of the method: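 Intracellular calcium fluorescence, read kinetically every second over 3 min, reports TRH-evoked signalling in HEK293 cells carrying TRHR. Test compounds were added 5 min ahead of a 1 nM TRH challenge.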

[10] = qHTS assay to identify small molecule antagonists of the progesterone receptor (PR) signaling pathway - cell viability counter screen (AID 1346798); also: nearly all actives have a fitted effect of over 50% in size; also: potency is read from the fitted curve at half-maximal effect; as to activity change, negative = cytotoxicity: series mostly up to about 92 µM
Summary of the method: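 PR-UAS-bla HEK293T cells in medium with 2% charcoal-stripped FBS were treated with compounds plus R5020 for 16 hr at 37C. Cell viability was then read by CellTiter-Glo luminescence after 30 min at room temperature in the same wells.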
% is scaled to controls: 0 for no effect and ±100 for the full control effect.

Sequence of Thyrotropin receptor (Homo sapiens) (P16473 whole entry, looked up): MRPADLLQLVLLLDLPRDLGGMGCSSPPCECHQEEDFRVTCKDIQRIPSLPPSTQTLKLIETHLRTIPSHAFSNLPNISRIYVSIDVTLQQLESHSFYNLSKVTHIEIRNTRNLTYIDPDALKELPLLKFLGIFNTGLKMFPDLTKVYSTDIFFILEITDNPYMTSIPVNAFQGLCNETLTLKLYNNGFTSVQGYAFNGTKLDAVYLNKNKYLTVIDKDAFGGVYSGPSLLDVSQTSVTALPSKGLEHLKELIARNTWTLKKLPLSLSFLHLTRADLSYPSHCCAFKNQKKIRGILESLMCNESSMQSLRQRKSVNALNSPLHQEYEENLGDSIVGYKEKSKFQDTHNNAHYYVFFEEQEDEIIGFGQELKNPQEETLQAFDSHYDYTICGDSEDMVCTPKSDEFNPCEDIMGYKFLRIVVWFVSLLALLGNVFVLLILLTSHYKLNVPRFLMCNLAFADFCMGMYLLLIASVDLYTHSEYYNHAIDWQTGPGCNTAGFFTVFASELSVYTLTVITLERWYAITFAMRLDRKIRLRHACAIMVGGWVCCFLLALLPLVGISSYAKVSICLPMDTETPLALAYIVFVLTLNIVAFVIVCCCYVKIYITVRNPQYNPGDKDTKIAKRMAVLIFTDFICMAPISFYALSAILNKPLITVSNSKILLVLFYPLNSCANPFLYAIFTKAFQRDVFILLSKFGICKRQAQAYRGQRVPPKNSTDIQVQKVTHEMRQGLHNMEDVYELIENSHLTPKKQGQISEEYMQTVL
Sequence of Progesterone receptor (Homo sapiens) (P06401 whole entry, looked up): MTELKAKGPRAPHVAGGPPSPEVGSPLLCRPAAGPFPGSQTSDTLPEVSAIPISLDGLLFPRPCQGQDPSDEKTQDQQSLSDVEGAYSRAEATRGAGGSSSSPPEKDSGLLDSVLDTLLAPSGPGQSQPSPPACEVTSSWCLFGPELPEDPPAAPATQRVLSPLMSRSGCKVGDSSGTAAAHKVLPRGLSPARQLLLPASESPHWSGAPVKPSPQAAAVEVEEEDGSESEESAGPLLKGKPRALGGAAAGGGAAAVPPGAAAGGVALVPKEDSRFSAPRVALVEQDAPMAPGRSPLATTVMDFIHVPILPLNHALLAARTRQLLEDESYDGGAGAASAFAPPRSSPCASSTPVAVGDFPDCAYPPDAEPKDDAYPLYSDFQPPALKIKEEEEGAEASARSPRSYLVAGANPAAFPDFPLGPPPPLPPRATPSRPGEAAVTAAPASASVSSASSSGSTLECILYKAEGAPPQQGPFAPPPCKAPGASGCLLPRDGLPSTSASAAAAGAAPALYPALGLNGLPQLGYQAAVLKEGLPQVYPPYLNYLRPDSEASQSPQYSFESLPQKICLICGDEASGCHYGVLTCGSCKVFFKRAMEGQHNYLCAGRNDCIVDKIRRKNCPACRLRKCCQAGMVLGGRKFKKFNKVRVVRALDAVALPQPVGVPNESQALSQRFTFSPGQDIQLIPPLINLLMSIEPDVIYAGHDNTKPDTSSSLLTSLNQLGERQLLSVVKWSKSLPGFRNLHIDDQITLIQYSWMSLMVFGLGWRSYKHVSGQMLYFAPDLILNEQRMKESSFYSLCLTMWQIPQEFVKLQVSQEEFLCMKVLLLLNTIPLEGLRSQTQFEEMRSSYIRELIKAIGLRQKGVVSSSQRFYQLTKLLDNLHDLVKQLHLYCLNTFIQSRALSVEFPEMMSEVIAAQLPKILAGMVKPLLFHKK
Sequence of Thyrotropin-releasing hormone receptor (Homo sapiens) (P34981 whole entry, looked up): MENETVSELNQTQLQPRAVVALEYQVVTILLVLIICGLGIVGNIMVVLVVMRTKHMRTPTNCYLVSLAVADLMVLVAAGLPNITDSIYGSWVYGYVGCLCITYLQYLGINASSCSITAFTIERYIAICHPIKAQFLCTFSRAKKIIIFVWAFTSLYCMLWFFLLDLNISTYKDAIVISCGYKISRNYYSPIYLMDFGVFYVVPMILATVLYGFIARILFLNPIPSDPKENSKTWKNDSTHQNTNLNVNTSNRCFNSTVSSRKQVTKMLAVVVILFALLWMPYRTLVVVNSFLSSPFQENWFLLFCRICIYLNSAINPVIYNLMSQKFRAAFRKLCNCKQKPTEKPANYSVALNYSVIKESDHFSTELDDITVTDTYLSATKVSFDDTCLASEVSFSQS

CC(C)(CCl)C(=O)Cl
inactive: Potency [1] | Potency [2] | Potency [3] | Potency [4] | Potency [6] | Potency [7] | outcome [8] | Potency [9]
active: Potency [5] 48.5 µM

O=C1C(=O)c2cccc3cccc1c23
inactive: Potency [1] | Potency [2] | Potency [3] | Potency [10] | Potency [5] | Potency [6] | Potency [7] | outcome [8] | Potency [9]

COC(=O)c1cncn1C(C)c1ccccc1 (configuration not stated)
inactive: Potency [1] | Potency [2] | Potency [3] | Potency [4] | Potency [10] | Potency [6] | Potency [7] | outcome [8]

NCC(CC(=O)O)c1ccc(Cl)cc1 (configuration not stated)
inactive: activity change, negative = inhibition [1] 2.95% [at 0.349 µM] | activity change, negative = cytotoxicity [2] 7.95% [at 0.349 µM] | activation [3] 1.24% [at 0.349 µM] | activity change, negative = inhibition [4] 7.47% [at 0.348 µM] | activity change, negative = cytotoxicity [10] -8.73% [at 0.348 µM] | activity change, negative = cytotoxicity [5] 0.204% [at 0.349 µM] | viability change, negative = cytotoxic [6] 2.11% [at 0.29 µM] | activity change, negative = cytotoxicity [7] -5.36% [at 0.29 µM] | activity, negative = inhibition [9] 7.63% [at 0.194 µM]

N#C/C(N)=C(/N)C#N
inactive: Potency [1] | Potency [2] | Potency [3] | Potency [10] | Potency [5] | Potency [6] | Potency [7] | outcome [8] | Potency [9]

CCCCCCCCOC(=O)c1ccc(C(=O)OCCCCCCCC)c(C(=O)OCCCCCCCC)c1
active: Potency [10] 27.6 µM
inactive: Potency [1] | Potency [2] | Potency [3] | Potency [4] | Potency [5] | Potency [7] | outcome [8] | Potency [9]

CCOP(=S)(OCC)SCSCC
inactive: Potency [1] | Potency [2] | Potency [3] | Potency [10] | Potency [5] | Potency [6] | Potency [7] | outcome [8] | Potency [9]

CC1(C)CCC(Cc2ccc(Cl)cc2)C1(O)Cn1cncn1 (configuration not stated)
inactive: Potency [1] | Potency [2] | Potency [3] | Potency [5] | Potency [6] | Potency [7] | outcome [8] | Potency [9]
active: Potency [4] 4.33 µM

Brc1ccc(Oc2ccccc2)cc1
inactive: Potency [1] | Potency [2] | Potency [3] | Potency [4] | Potency [5] | Potency [6] | Potency [7] | outcome [8] | Potency [9]

C=CCCl
inactive: Potency [1] | Potency [2] | Potency [3] | Potency [4] | Potency [10] | Potency [5] | Potency [6] | Potency [7] | Potency [9]

C=CCC1([C@H](C)CCC)C(=O)NC(=O)NC1=O
inactive: Potency [1] | Potency [2] | Potency [3] | Potency [4] | Potency [10] | Potency [5] | Potency [6] | Potency [7] | Potency [9]

O=[N+]([O-])c1ccccc1CCl
inactive: Potency [1] | Potency [2] | Potency [3] | Potency [10] | Potency [5] | Potency [6] | Potency [7] | outcome [8] | Potency [9]

O=[N+]([O-])C(Br)(CO)CO
inactive: Potency [1] | Potency [2] | Potency [3] | Potency [4] | Potency [5] | Potency [6] | Potency [7] | outcome [8] | Potency [9]

ClCCCCBr
inactive: Potency [1] | Potency [2] | Potency [3] | Potency [4] | Potency [10] | Potency [6] | Potency [7] | Potency [9]

CCCCN=C=O
inactive: Potency [1] | Potency [2] | Potency [3] | Potency [4] | Potency [5] | Potency [6] | Potency [7] | Potency [9]

COC(C)(C)CCC[C@H](C)C/C=C/C(C)=C/C(=O)OC(C)C
inactive: Potency [1] | Potency [2] | Potency [3] | Potency [4] | Potency [10] | Potency [6] | Potency [7] | outcome [8] | Potency [9]

O=C(NC(=O)c1c(F)cccc1F)Nc1ccc(OC(F)(F)C(F)OC(F)(F)F)c(Cl)c1 (configuration not stated)
inactive: Potency [1] | Potency [2] | Potency [3] | Potency [4] | Potency [10] | Potency [5] | Potency [6] | Potency [7] | Potency [9]

CCCCc1c(C)nc(NCC)nc1OS(=O)(=O)N(C)C
active: Potency [2] 48.6 µM | Potency [4] 27.3 µM
inactive: Potency [1] | Potency [3] | Potency [6] | Potency [7] | outcome [8] | Potency [9]

CCC(Cl)CCl (configuration not stated)
inactive: Potency [1] | Potency [2] | Potency [3] | Potency [4] | Potency [10] | Potency [5] | Potency [6] | Potency [7] | Potency [9]

COP(=S)(OC)Oc1ccc([N+](=O)[O-])cc1Cl
inactive: Potency [1] | Potency [3] | Potency [4] | Potency [5] | Potency [6] | Potency [7] | outcome [8] | Potency [9]
active: Potency [2] 48.6 µM

CCCCOC(=O)c1ccccc1C(=O)OCc1ccccc1
inactive: Potency [1] | Potency [2] | Potency [3] | Potency [10] | Potency [5] | Potency [6] | Potency [7] | outcome [8] | Potency [9]

Nc1ccc([N+](=O)[O-])cc1[N+](=O)[O-]
inactive: Potency [1] | Potency [3] | Potency [10] | Potency [5] | Potency [6] | Potency [7] | outcome [8] | Potency [9]
active: Potency [2] 53.1 µM

CCCN(CC1CC1)c1c([N+](=O)[O-])cc(C(F)(F)F)cc1[N+](=O)[O-]
inactive: Potency [1] | Potency [2] | Potency [3] | Potency [10] | Potency [5] | Potency [6] | Potency [7] | outcome [8] | Potency [9]

NC(=O)C(Cl)(Cl)Cl
inactive: Potency [1] | Potency [2] | Potency [3] | Potency [4] | Potency [10] | Potency [5] | Potency [6] | Potency [7] | Potency [9]

C(=NC1CCCCC1)=NC1CCCCC1
inactive: Potency [1] | Potency [2] | Potency [3] | Potency [4] | Potency [6] | Potency [9]
active: Potency [7] 49.3 µM

O=[N+]([O-])c1ccc(F)c([N+](=O)[O-])c1
active: Potency [2] 30.9 µM
inactive: Potency [1] | Potency [3] | Potency [4] | Potency [7] | Potency [9]

NS(=O)(=O)C(F)(F)C(F)(F)C(F)(F)C(F)(F)C(F)(F)C(F)(F)C(F)(F)C(F)(F)F
active: Potency [10] 9.69 µM
inactive: Potency [1] | Potency [2] | Potency [5] | Potency [6] | Potency [7] | outcome [8] | Potency [9]

CC1(C)[C@H](C=C(Cl)Cl)[C@@H]1C(=O)O[C@@H](C#N)c1cccc(Oc2ccccc2)c1
inactive: Potency [1] | Potency [2] | Potency [3] | Potency [10] | Potency [6] | Potency [7] | outcome [8] | Potency [9]

COP(=S)(OC)Oc1cc(Cl)c(I)cc1Cl
inactive: Potency [1] | Potency [2] | Potency [6] | Potency [7] | outcome [8]
active: Potency [4] 21.7 µM
